This is an account of results in PubChem BioAssay (EPA / NIEHS).

A short description of assay [1]: ATG_PBREM_CIS: Attagene CIS-FACTORIAL HepG2 Assay for human Phenobarbital-responsive Enhancer Module (PBREM) (AID 2282955). Conditions: HepG2 PBREM cis-reporter, Attagene multiplexed transcription; actives raise or lower the signal. Summed up: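 Readout: reporter mRNA, fluorescent RT-PCR fragments separated by capillary electrophoresis. System: HepG2 transiently transfected with cis-regulated reporter units. Exposure: 24 h. Analysis: bidirectional, DMSO baseline.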

Assay [2] deals with Paired box protein Pax-6 (Homo sapiens) (UniProt P26367). The assay can be described thus: ATG_Pax6_CIS: Attagene CIS-FACTORIAL HepG2 Assay for human Paired Box 6 (PAX6) (AID 2282956). Conditions: HepG2 CIS-FACTORIAL PAX6 reporter transcription, RNA readout; actives raise or lower the signal. Summed up: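 DMSO-referenced bidirectional fits of reporter mRNA fluorescence; HepG2 with transient cis-promoter MRTUs, 24 h post-dose, RT-PCR plus capillary electrophoresis detection.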

The nature of assay [3]: ATG_PXRE_CIS: Attagene CIS-FACTORIAL HepG2 Assay for human Pregnane X Receptor Element (PXRE) (AID 2282957). To be noted: HepG2 Attagene CIS-FACTORIAL PXRE reporter, mRNA; actives raise or lower the signal. In short, it runs like this:
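Bidirectional activity, baselined to DMSO, derived from reporter mRNA fluorescence (RT-PCR plus capillary electrophoresis) in HepG2 cells bearing cis-promoter reporter units, 24 h exposure.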

The nature of assay [4]: ATG_RORE_CIS: Attagene CIS-FACTORIAL HepG2 Assay for human RAR-related Orphan Receptor Element (RORE) (AID 2282959). Conditions: HepG2 Attagene cis-factorial RORE reporter, mRNA; actives raise or lower the signal. In short, it runs like this:
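Measured here: transcript induction of a cis-regulated reporter in HepG2 cells transiently transfected via FuGene 6. After 24 h, RNA was processed by RT-PCR and fluorescent capillary electrophoresis; DMSO defined baseline activity.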

Assay [5] is described as follows: ATG_Sox_CIS: Attagene CIS-FACTORIAL HepG2 Assay for human SRY-box transcription factor (SOX) (AID 2282960). Conditions: HepG2 Attagene cis-factorial SOX reporter, mRNA; actives raise or lower the signal. Summed up: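 Using transiently transfected HepG2 cells, reporter transcription driven by cis elements was assessed 24 h after dosing. Signal was fluorescence of capillary-separated RT-PCR products, with DMSO defining baseline activity.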

The target of assay [6] is Transcription factor Sp1 (Homo sapiens) (UniProt P08047). Briefly: ATG_Sp1_CIS: Attagene CIS-FACTORIAL HepG2 Assay for human Specificity Protein 1 (Sp1) (AID 2282961). Conditions: HepG2 Sp1 cis-reporter transcription, actives raise or lower the signal. In short, it runs like this:
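After transient transfection of HepG2 cells with cis-promoter reporter units and 24 h chemical treatment, reporter transcripts were quantified by RT-PCR and capillary electrophoresis fluorescence. Gain- and loss-of-signal fitted against DMSO.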

Assay [7] can be described thus: ATG_SREBP_CIS: Attagene CIS-FACTORIAL HepG2 Assay for human Sterol Regulatory Element Binding (SREBP) (AID 2282962). Conditions: HepG2 Attagene cis-factorial SREBP reporter, mRNA; actives raise or lower the signal. In short, it runs like this: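 In this cis-format assay, HepG2 liver cells express reporters controlled by promoter elements responsive to native transcription factors. Exposure lasts 24 h; reporter mRNA fluorescence from capillary electrophoresis gives the signal, fitted bidirectionally against DMSO.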

Assay [8] has as its target Signal transducer and activator of transcription 3 (Homo sapiens) (UniProt P40763). The assay can be described thus: ATG_STAT3_CIS: Attagene CIS-FACTORIAL HepG2 Assay for human Signal Transducer and Activator of Transcription 3 (STAT3) (AID 2282963). Conditions: HepG2, Attagene cis-factorial STAT3 reporter transcription; actives raise or lower the signal. In short, it runs like this:
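Cis-factorial format: endogenous transcription factors in HepG2 drive transfected reporter units. After 24 h treatment, reporter RNA was reverse-transcribed, amplified, FAM-labelled and HpaI-digested before CE analysis; activity scored in both directions against DMSO.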

Assay [9] can be described thus: ATG_TCF_b_cat_CIS: Attagene CIS-FACTORIAL HepG2 Assay for human T-Cell-Factor with beta-catenin (TCF/b-cat) (AID 2282965). To be noted: HepG2 TCF/beta-catenin cis-reporter transcription, actives raise or lower the signal. Summed up:
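Endogenous transcription factor activity is captured through cis-promoter reporter constructs transiently introduced into human HepG2 liver cells. Induced reporter mRNA is measured after 24 h and fitted bidirectionally relative to DMSO.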

Assay [10] in a line: ATG_TAL_CIS: Attagene CIS-FACTORIAL HepG2 Assay for human TAL Basal Promoter (AID 2282966).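 Also: background control endpoint measuring basal TAL promoter reporter mRNA not a specific factor.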 To be noted: HepG2 Attagene cis-factorial TAL promoter reporter; actives raise or lower the signal. Summed up: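 Human hepatoma HepG2 cells, transfected with promoter-regulated reporter units, were treated 24 h. Reporter transcript levels, measured through RT-PCR and capillary electrophoresis, were fitted for gain or loss relative to DMSO.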

Assay [11] can be described thus: ATG_TGFb_CIS: Attagene CIS-FACTORIAL HepG2 Assay for human Transforming Growth Factor (TGF) (AID 2282967). Conditions: HepG2 Attagene CIS TGFb reporter, mRNA transcription; actives raise or lower the signal. In short, it runs like this: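 Multiplexed cis-reporter HepG2 system, 24 h treatment; mRNA induction read by fluorescence after RT-PCR and CE; DMSO negative control, bidirectional curve fitting.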

The target in assay [12] is Estrogen receptor (Homo sapiens) (UniProt P03372). Briefly: ATG_ERa_TRANS: Attagene TRANS-FACTORIAL HepG2 Assay for human Estrogen Receptor alpha (ERa) (AID 2282970; active = hit-call score of the fitted dose curve at least 0.9, where 1 is the maximum). Conditions: HepG2 Attagene TRANS ERa GAL4 reporter, mRNA. In short, it runs like this:
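Signal derives from fluorescence of labelled reporter PCR fragments separated by capillary electrophoresis. HepG2 cells transiently carrying multiple GAL4-UAS reporter units were treated 24 hours, and induction above DMSO baseline was fitted as activity.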

For assay [13], the target named is X-box-binding protein 1 (Homo sapiens) (UniProt P17861). Briefly: ATG_Xbp1_CIS: Attagene CIS-FACTORIAL HepG2 Assay for human X-box Binding Protein 1 (XBP1) (AID 2282972). To be noted: HepG2 XBP1 cis-element reporter, Attagene multiplex; actives raise or lower the signal. Summed up:
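Changes in reporter transcript abundance, read by RT-PCR and capillary electrophoresis, reflect endogenous transcription factor activity. Transfected HepG2 cells received compound for 24 hours; DMSO defined baseline for bidirectional analysis.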

The nature of assay [14]: ATG_TA_CIS: Attagene CIS-FACTORIAL HepG2 Assay for human TA Basal Promoter (AID 2282964). Conditions: HepG2 Attagene CIS-factorial TA basal promoter reporter; actives raise or lower the signal. In short, it runs like this: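 Cis-factorial format in HepG2: reporters report endogenous factors, not chimeric Gal4 fusions. After 24 h treatment, reporter transcripts were measured by RT-PCR-capillary electrophoresis fluorescence, analysed bidirectionally versus DMSO.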

A short description of assay [15]: ATG_VDRE_CIS: Attagene CIS-FACTORIAL HepG2 Assay for human Vitamin D Receptor Element (VDRE) (AID 2282968). Conditions: HepG2 VDRE cis-reporter transcription, actives raise or lower the signal. Summed up: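 Measures endogenous factor activity through cis-element-driven reporter transcripts in transiently transfected HepG2. Cells are treated 24 h; reporter mRNA is quantified by RT-PCR and capillary electrophoresis; fitting is bidirectional.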

The target of assay [16] is Steroid hormone receptor ERR1 (Homo sapiens) (UniProt P11474). Briefly: ATG_ERRa_TRANS: Attagene TRANS-FACTORIAL HepG2 Assay for human Estrogen-Related Receptor alpha (ERRa) (AID 2282971; active = hit-call score of the fitted dose curve at least 0.9, where 1 is the maximum). To be noted: HepG2 Attagene TRANS reporter, ERRa transactivation. Summed up: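 Signal gain relative to DMSO for an ERRa-Gal4 chimeric receptor, read as reporter mRNA by RT-PCR/capillary electrophoresis. Human HepG2 liver cells, transient multiplex reporter transfection, 24 h chemical exposure.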

Assay [17] deals with Nuclear receptor subfamily 1 group I member 3 (Homo sapiens) (UniProt Q14994). The assay can be described thus: ATG_CAR_TRANS: Attagene TRANS-FACTORIAL HepG2 Assay for human Constitutive Androstane Receptor (CAR) (AID 2282969; active = hit-call score of the fitted dose curve at least 0.9, where 1 is the maximum;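 also: activators raise reporter mRNA above DMSO so AC50 marks induction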). Conditions: HepG2 Attagene TRANS-FACTORIAL CAR reporter. In short, it runs like this:
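Signal is reporter mRNA induction relative to DMSO, measured 24 h after dosing by RT-PCR with fluorescent primer extension and capillary electrophoresis. Human HepG2 liver cells carried transiently transfected chimeric NR-Gal4/GAL4-UAS reporter constructs.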

The nature of assay [18]: ATG_GAL4_TRANS: Attagene TRANS-FACTORIAL HepG2 Assay for GAL4 (Internal Marker) (AID 2282976; active = hit-call score of the fitted dose curve at least 0.9, where 1 is the maximum). Conditions: HepG2 Attagene TRANS GAL4 internal marker reporter. Summed up:
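Liver HepG2 line bearing multiplexed GAL4-UAS reporter constructs; 24 h chemical treatment. Transcripts were quantified as fluorescent fragments on capillary electrophoresis after RT-PCR and HpaI cut, with activity fitted upward from DMSO.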

Results filed as inconclusive are left out. Active and inactive are the calls of the source. The calls were made as follows, unless noted: active = hit-call score of the fitted dose curve at least 0.9, where 1 is the maximum; inactive = score below 0.9.

X-box-binding protein 1 (Homo sapiens), sequence (P17861 whole entry, looked up): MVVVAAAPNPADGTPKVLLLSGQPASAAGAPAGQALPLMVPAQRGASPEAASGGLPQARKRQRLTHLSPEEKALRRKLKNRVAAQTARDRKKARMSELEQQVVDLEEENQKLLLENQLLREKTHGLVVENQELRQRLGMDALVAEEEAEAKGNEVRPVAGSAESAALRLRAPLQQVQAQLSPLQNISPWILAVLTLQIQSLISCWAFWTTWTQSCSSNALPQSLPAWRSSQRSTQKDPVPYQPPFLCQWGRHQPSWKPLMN
Signal transducer and activator of transcription 3 (Homo sapiens), sequence (P40763 whole entry, looked up): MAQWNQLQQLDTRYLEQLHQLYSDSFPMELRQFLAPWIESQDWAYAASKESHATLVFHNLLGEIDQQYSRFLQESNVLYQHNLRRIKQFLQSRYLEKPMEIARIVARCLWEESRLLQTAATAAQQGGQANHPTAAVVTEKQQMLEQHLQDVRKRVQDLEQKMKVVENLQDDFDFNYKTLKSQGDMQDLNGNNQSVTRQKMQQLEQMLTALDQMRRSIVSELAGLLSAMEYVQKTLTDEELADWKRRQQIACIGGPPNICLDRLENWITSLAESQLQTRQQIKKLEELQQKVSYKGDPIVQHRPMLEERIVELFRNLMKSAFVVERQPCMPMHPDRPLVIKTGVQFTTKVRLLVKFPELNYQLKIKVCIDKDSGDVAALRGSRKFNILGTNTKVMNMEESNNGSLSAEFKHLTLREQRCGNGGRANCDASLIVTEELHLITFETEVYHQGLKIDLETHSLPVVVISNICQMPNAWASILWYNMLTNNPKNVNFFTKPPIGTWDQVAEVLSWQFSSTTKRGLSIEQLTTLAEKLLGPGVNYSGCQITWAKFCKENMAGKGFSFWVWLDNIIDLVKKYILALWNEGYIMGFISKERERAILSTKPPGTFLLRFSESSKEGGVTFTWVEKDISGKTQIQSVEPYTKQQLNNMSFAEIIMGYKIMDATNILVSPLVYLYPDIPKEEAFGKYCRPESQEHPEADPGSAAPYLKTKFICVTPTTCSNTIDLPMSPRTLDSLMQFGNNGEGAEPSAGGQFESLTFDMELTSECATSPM
Paired box protein Pax-6 (Homo sapiens), sequence (P26367 whole entry, looked up): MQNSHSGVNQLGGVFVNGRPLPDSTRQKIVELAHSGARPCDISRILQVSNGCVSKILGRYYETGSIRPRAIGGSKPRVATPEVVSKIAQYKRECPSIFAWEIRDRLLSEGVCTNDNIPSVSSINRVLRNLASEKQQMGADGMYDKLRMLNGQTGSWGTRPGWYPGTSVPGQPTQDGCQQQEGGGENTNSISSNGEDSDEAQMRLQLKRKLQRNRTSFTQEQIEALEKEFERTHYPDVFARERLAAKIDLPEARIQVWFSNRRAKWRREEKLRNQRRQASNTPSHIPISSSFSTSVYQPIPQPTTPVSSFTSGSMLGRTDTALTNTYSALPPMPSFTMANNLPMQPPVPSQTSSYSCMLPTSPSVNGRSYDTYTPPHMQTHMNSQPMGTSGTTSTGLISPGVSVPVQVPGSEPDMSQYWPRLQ
Estrogen receptor (Homo sapiens), sequence (P03372 whole entry, looked up, the tested form may be a part): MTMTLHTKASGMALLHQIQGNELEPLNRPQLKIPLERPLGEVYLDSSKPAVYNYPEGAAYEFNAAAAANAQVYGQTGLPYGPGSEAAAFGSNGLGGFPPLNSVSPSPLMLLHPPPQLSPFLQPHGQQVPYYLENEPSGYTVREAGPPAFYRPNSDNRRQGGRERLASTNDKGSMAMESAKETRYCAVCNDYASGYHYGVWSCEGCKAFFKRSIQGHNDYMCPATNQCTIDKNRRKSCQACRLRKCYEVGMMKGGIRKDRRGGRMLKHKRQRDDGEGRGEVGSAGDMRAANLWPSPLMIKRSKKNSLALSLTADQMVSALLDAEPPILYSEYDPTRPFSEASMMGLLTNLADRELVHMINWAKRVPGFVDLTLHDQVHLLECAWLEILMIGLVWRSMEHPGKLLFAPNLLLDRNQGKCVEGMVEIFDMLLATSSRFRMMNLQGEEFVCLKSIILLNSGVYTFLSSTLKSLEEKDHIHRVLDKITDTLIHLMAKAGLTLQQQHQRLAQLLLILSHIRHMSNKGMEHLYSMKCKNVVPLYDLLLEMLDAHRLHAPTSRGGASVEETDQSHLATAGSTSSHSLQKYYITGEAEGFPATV
Transcription factor Sp1 (Homo sapiens), sequence (P08047 whole entry, looked up): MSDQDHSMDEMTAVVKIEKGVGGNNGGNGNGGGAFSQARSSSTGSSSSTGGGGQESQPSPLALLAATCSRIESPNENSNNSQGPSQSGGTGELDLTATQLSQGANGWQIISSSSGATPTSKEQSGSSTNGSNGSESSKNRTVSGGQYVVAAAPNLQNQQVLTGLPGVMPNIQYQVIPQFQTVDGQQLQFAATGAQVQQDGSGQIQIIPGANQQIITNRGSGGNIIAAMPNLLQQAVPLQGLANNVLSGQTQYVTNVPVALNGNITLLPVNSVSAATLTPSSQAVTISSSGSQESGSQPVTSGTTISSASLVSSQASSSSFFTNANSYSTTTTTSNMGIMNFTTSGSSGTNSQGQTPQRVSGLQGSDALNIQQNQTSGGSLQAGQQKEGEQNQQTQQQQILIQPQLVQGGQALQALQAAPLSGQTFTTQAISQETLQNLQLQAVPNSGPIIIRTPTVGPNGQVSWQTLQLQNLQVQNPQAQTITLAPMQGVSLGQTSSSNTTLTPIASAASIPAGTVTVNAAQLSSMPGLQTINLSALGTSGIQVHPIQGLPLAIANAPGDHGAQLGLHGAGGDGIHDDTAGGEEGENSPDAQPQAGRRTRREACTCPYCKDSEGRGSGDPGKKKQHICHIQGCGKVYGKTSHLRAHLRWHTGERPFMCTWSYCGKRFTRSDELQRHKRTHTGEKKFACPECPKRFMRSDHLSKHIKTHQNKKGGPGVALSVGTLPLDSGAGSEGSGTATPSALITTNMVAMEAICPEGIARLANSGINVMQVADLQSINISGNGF
Steroid hormone receptor ERR1 (Homo sapiens), sequence (P11474 whole entry, looked up, the tested form may be a part): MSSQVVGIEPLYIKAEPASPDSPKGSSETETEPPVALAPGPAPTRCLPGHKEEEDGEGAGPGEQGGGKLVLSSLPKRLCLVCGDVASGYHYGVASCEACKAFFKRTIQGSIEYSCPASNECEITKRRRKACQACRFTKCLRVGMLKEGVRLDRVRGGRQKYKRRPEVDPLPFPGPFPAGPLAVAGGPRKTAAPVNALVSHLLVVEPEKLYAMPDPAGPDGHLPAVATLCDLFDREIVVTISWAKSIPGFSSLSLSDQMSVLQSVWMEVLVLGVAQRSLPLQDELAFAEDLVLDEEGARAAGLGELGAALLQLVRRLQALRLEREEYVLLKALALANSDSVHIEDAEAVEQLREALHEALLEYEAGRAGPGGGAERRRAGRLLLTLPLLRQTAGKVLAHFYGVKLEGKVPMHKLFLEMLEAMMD
Nuclear receptor subfamily 1 group I member 3 (Homo sapiens), sequence (Q14994 whole entry, looked up, the tested form may be a part): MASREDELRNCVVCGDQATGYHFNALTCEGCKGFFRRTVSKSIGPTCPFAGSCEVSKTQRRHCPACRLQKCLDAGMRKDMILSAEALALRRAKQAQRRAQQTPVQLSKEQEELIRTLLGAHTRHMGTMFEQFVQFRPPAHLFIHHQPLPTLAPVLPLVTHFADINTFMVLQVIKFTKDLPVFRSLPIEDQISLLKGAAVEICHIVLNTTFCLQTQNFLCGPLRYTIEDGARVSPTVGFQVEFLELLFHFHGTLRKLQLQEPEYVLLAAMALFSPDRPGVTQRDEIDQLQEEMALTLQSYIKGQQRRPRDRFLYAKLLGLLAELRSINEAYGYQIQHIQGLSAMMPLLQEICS

`CCCCCCO`: the result in assay [1], in [2], in assay [3], in [4], in assay [5] and in assay [6] was inactive. Besides, the result in [7], in [8], in assay [9], in assay [10], in [11] and in assay [12] was inactive. Moreover, in [13], the outcome was inactive.

With `Nc1ccc(O)c([N+](=O)[O-])c1`, the outcome in assay [1], in assay [2], in assay [3], in [4], in [5] and in assay [6] was inactive. Moreover, the outcome in [7], in assay [8], in assay [14], in [9], in [10] and in assay [11] was inactive. Further, the result in [15], in assay [12], in assay [16] and in assay [13] was inactive.

The AC50 is the concentration giving half of the maximal activity seen. As to `CCCCCCOc1ccc(N)cc1`, the outcome in [1], in assay [2], in [4], in assay [5], in [6] and in assay [7] was inactive. Further, the compound was classed as inactive in [8], in assay [14], in assay [9], in assay [10], in assay [11] and in assay [15]. In addition, the compound was classed as inactive in assay [17], in [12] and in assay [13]. For the same compound, in assay [3], the AC50 is 26.8 µM (active).

As for `CC(C)CO`, the result in assay [1], in assay [2], in [3], in assay [4], in [5] and in [6] was inactive. In addition, the compound was classed as inactive in assay [7], in [8], in assay [14], in assay [9], in assay [10] and in assay [15]. The compound was called inactive in assay [12], in [13] and in [18]. Also, the AC50 in [11] was 0.224 µM (active).

Consider `C=CC(=O)OCCCCCCCC(C)C`, for which the result in [1], in assay [2], in assay [5], in assay [6], in assay [7] and in assay [8] was inactive. The result in [14], in [9], in assay [10], in [15], in assay [12] and in [13] was inactive. Moreover, the outcome in assay [18] was inactive. Also, the AC50 in assay [3] is 7.99 µM (active); in assay [4] it was 100 µM (active); in assay [11], 55 µM (active).

On to `CCOC(=O)c1ccccc1C`, for which the outcome in [1], in assay [2], in [3], in assay [4], in assay [5] and in [6] was inactive. In addition, the call in assay [7], in assay [8], in [14], in assay [9], in assay [10] and in assay [11] was inactive. Moreover, the call in [13] was inactive.

As for `CN(C)Cc1cc(CN(C)C)c(O)c(CN(C)C)c1`, the result in assay [1], in assay [2], in assay [3], in assay [4], in assay [5] and in assay [6] was inactive. The compound was called inactive in assay [7], in [8], in assay [14], in assay [9], in [10] and in assay [11]. Further, the compound was called inactive in [12] and in [13].
